Results as given in PubChem BioAssay (Tox21).
Results filed as inconclusive are left out. Calls of active or inactive are those of the source. Unless noted, the call rests on the fitted dose curve; in most records, active means well fitted curve in the direction sought with a large enough effect in the repeat runs; inconclusive means weak or mixed curves; inactive means no such curve, though single readings can be large; an effect the other way counts as inactive or inconclusive.

Assays:
[1] = qHTS assay to identify small molecule antagonists of the estrogen receptor alpha (ER-alpha) signaling pathway using the BG1 cell line in the presence of 0.1 nM 17-beta-estradiol - cell viability counter screen (AID 1259241); further: nearly all actives have a fitted effect of over 40% in size
How it was run: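 Cells were plated and left 24 hr, compounds in DMSO were pinned in, 17beta-estradiol was added to 0.1 nM final, and after 22 hr CellTiter-Fluor reagent was added for 30 min before fluorescence was read.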

[2] = qHTS assay to identify small molecule antagonists of the androgen receptor (AR) signaling pathway using the MDA cell line in the presence of 0.5 nM R1881 - cell viability counter screen (AID 1259242); further: nearly all actives have a fitted effect of over 45% in size
How it was run: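 qHTS format. MDA-kb2 (MMTV-luc, AR/GR responsive) + cpd + 0.5 nM R1881 final, 16 hr 37C/0% CO2 → CellTiter-Fluor 30 min → fluorescence intensity.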

[3] = molecular target: Estrogen receptor (Homo sapiens) (UniProt P03372); experiment: qHTS assay to identify small molecule antagonists of the estrogen receptor alpha (ER-alpha) signaling pathway using the BG1 cell line in the presence of 0.1 nM 17-beta-estradiol (AID 1259244); further: nearly all actives have a fitted effect of over 50% in size
Chain of Estrogen receptor (Homo sapiens) (P03372 whole entry, looked up): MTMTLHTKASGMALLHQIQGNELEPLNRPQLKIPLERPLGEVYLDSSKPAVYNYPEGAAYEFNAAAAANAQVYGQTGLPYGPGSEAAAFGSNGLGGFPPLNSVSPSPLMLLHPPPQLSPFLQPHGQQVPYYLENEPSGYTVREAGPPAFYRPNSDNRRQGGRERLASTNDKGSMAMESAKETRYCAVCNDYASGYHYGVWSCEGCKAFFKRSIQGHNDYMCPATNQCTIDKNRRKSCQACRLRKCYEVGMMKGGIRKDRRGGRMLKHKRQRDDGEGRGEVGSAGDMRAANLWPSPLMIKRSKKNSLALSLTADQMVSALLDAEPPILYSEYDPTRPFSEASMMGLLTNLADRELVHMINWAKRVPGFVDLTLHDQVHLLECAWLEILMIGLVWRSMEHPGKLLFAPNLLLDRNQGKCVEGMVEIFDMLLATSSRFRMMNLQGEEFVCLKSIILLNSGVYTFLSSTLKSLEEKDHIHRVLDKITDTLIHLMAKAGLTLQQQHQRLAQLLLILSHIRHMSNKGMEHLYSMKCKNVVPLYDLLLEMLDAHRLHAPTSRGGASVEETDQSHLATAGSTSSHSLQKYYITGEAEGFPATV
How it was run: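 Reporter is a stably transfected luciferase under four estrogen responsive elements in VM7Luc4E2 cells expressing native full-length ER-alpha; inhibition of 0.1 nM (final) 17beta-estradiol-driven signal over 22 h is read by luminescence.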

[4] = qHTS assay to identify small molecule phospholipidosis (PLD) inducers (AID 1259344; active means well fitted curve in the direction sought with a large enough effect; an effect the other way counts as inactive or inconclusive)
How it was run: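 Phospholipid accumulation was scored by imaging: fixed, Hoechst-counterstained HepG2 cells stained with LipidTOX Red after 24 h compound exposure at 37 C. Read-outs were pit count and pit intensity per well or per cell, with amiodarone and DMSO controls.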

[5] = qHTS assay to identify small molecule HDAC inhibitors (AID 1259364);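 further: wild-type HCT-116 cells with endogenous class I/II HDAC activity; top concentration of the series differs between compounds; nearly all actives have a fitted effect of over 45% in size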
How it was run: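 Quantitative high-throughput format: overnight-seeded HCT-116 cells got compounds for 2 hr at 37C; HDAC-Glo I/II reagent added, 30 min RT, luminescence measured.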

[6] = qHTS assay to identify small molecule HDAC inhibitors - cell viability counter screen (AID 1259365); further: series mostly up to about 92 µM; nearly all actives have a fitted effect of over 50% in size
How it was run: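 Counter screen in wild-type HCT-116 cells: compounds dissolved in DMSO are pin-transferred onto overnight-plated cells and left 2hr at 37C. ATP-based CellTiter-Glo luminescence then measures viable cells.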

[7] = qHTS assay to identify small molecule agonists of the sonic hedgehog signaling (Shh) pathway (AID 1259368; calls by dose curve;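 further: NIH/3T3-derived 3T3Gli1-Luc cells carrying a stable Gli1-driven firefly luciferase reporter; series mostly up to about 92 µM; nearly all actives have a fitted effect of over 15% in size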)
How it was run: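 Quantitative high-throughput format using a Gli1-driven firefly luciferase reporter line derived from NIH/3T3 cells. After a 24 hr compound treatment at 37 C and 5% CO2, luminescence reported Gli1 response element activity.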

[8] = qHTS assay to identify small molecule antagonists of the sonic hedgehog signaling (Shh) pathway (AID 1259369; calls by dose curve; further: nearly all actives have a fitted effect of over 45% in size; further: potency means the concentration at half of the fitted maximal effect)
How it was run: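 Stable Gli1-Luc reporter NIH/3T3 clone; quantitative HTS in stimulated mode with conditioned medium. Luminescence measured after 24hr compound treatment at 37 C.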

[9] = molecular target: Estrogen receptor beta (Homo sapiens) (UniProt Q92731); experiment: qHTS assay to identify small molecule agonists of the estrogen receptor beta (ER-beta) signaling pathway (AID 1259377; active means well fitted activation curve with a large enough effect in the signal ratio in the repeat runs, not every such curve was filed as active; the % refers to the signal ratio)
Chain of Estrogen receptor beta (Homo sapiens) (Q92731 whole entry, looked up, the tested form may be a part): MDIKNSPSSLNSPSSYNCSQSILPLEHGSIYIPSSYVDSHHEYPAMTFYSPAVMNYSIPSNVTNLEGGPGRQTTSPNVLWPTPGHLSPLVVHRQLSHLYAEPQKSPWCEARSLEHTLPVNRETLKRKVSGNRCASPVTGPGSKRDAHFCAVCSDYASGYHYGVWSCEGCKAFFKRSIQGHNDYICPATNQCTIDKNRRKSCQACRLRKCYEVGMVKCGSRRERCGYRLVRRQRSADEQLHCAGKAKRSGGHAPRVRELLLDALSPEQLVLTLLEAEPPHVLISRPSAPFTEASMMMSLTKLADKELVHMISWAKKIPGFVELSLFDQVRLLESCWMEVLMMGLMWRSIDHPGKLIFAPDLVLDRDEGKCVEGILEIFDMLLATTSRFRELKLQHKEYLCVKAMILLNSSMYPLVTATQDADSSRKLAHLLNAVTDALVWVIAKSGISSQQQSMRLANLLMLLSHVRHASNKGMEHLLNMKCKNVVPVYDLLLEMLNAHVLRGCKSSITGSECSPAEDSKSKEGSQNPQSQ
How it was run: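 Agonist mode cell assay in GripTite HEK293T cells expressing an ER-beta fusion that drives beta-lactamase from an Upstream Activator Sequence; 16 hr compound exposure at 37C, then 2 h LiveBLAzer B/G FRET substrate at room temperature, fluorescence read-out.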

[10] = molecular target: Estrogen receptor beta (Homo sapiens) (UniProt Q92731); experiment: qHTS assay to identify small molecule antagonists of the estrogen receptor beta (ER-beta) signaling pathway (AID 1259378; active means well fitted inhibition curve with a large enough effect in the signal ratio in the repeat runs, not every such curve was filed as active; the % refers to the signal ratio; further: potency means the concentration at half of the fitted maximal effect)
How it was run: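 Antagonist mode: compounds added to beta-lactamase reporter HEK293T ER-beta-UAS cells stimulated with E2 (1nM final), 16 hr at 37C. LiveBLAzer B/G FRET substrate, 2 hours room temperature, fluorescence read-out.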

[11] = qHTS assay to identify small molecule agonists of the androgen receptor (AR) signaling pathway in the presence of an antagonist - cell viability counter screen (AID 1259379);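 further: MDA-kb2 human breast cancer cells carrying an MMTV luciferase reporter; series mostly up to about 92 µM; nearly all actives have a fitted effect of over 25% in size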
How it was run: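 Nilutamide-containing (3.0uM final) MDA-kb2 cultures, 3,000 cells/well, were treated with compounds across 15 concentrations. After 16 hr at 37C with no CO2, cell viability was determined by CellTiter-Fluor fluorescence in the luciferase assay wells.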

[12] = qHTS assay to identify small molecule agonists of the estrogen receptor beta (ER-beta) signaling pathway - cell viability counter screen (AID 1259380); further: nearly all actives have a fitted effect of over 30% in size
How it was run: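 Steps: plate ER-beta-UAS-bla HEK293T cells, rest 6 hr; add compounds in DMSO; incubate 16 hr at 37C, 5% CO2; add FRET substrate 2 hr; add CellTiter-Glo, wait 30 min at room temperature; read luminescence.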

[13] = qHTS assay to identify small molecule antagonists of the estrogen receptor beta (ER-beta) signaling pathway - cell viability counter screen (AID 1259382);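 further: HEK293T cells carrying ER-beta-UAS-bla reporter stimulated with estradiol; series mostly up to about 92 µM; nearly all actives have a fitted effect of over 55% in size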
How it was run: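 Viability is scored by CellTiter-Glo luminescence (30 min, room temperature) in ER-beta-UAS-bla HEK293T wells already read for reporter fluorescence. Compound exposure lasts 16 hr at 37C alongside 1nM 17-beta-estradiol in charcoal-stripped serum medium.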

[14] = molecular target: Estrogen receptor (Homo sapiens) (UniProt P03372); experiment: qHTS assay to identify small molecule agonists of the estrogen receptor alpha (ER-alpha) signaling pathway in the presence of an antagonist (AID 1259383; calls by dose curve; further: top concentration of the series differs between compounds; nearly all actives have a fitted effect of over 15% in size)
How it was run: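 Readout was ERE-driven luciferase luminescence in VM7Luc4E2 cells, which express full-length ER-alpha endogenously. Compounds were tested at 15 concentrations for 22hr alongside 10.0nM ICI-182,780 (final concentration).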

[15] = molecular target: Thyrotropin receptor (Homo sapiens) (UniProt P16473); experiment: qHTS assay to identify small molecule antagonists of the thyroid stimulating hormone receptor (TSHR) signaling pathway (AID 1259385; calls by dose curve; further: nearly all actives have a fitted effect of over 20% in size)
Chain of Thyrotropin receptor (Homo sapiens) (P16473 whole entry, looked up): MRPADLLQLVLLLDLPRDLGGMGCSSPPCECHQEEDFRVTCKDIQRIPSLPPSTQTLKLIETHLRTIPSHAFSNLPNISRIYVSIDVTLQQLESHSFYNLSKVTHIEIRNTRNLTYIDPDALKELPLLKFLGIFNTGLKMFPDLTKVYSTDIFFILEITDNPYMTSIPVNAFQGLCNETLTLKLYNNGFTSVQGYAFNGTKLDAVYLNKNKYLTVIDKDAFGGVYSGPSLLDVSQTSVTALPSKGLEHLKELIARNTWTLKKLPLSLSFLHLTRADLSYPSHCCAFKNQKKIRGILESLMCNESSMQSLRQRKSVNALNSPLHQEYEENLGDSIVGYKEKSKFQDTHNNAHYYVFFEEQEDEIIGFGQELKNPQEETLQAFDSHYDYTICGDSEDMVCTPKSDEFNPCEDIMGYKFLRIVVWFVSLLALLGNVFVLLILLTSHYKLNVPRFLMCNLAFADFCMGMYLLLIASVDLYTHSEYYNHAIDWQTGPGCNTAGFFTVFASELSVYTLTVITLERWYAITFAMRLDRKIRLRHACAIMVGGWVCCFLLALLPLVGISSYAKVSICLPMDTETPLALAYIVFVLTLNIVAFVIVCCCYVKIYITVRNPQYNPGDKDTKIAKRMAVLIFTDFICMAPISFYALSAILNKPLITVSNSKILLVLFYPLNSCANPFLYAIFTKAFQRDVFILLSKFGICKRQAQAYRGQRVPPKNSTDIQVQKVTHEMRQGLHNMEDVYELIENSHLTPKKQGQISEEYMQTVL
How it was run: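 Antagonist mode: compound-treated TSHR-expressing HEK293 cells were stimulated with 1.5 ng/mL TSH (final) in presence of Ro20-1724 for 30 min at RT. HTRF cAMP detection after 1 h; each compound tested at 15 concentrations, triplicate.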

[16] = qHTS assay to identify small molecule agonists of the sonic hedgehog signaling (Shh) pathway - cell viability counter screen (AID 1259366); further: nearly all actives have a fitted effect of over 50% in size
How it was run: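 Cells are plated at 2,000 per well and left 4hr at 37C, 5% CO2 before compound addition. After 23hr of treatment, CellTiter-Fluor reagent is added for 1hr at 37C and fluorescence is measured.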

[17] = qHTS assay to identify small molecule antagonists of the sonic hedgehog signaling (Shh) pathway - cell viability counter screen (AID 1259367); further: nearly all actives have a fitted effect of over 55% in size
How it was run: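 Viability was read by CellTiter-Fluor fluorescence in the same wells, reagent added 23 hr into compound treatment and incubated 1 hr at 37C. The 3T3 Gli1-Luc reporter cells (2,000/well) received conditioned medium after compound and ran 24 hr.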

[18] = qHTS assay to identify small molecule agonists or antagonists of the thyroid stimulating hormone receptor (TSHR) signaling pathway - wild type cell line counter screen (AID 1259384; calls by dose curve)
How it was run: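 Counter screen in untransfected Hek293: compounds (15-point titration, triplicate) plus phosphodiesterase inhibitor Ro20-1724 added after 18 h plating; 30 min RT. Intracellular cAMP via competitive d2/cryptate immunoassay, 1 h incubation.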
On the % scale 0 is the no-effect control and ±100 the full control effect.

Cc1ccc(C(=O)C(C)CN2CCCCC2)cc1 (stereo unspecified)
inactive: Potency [1] | Potency [2] | Potency [3] | Potency [4] | Potency [5] | outcome [6] | outcome [7] | Potency [8] | Potency [9] | Potency [10] | Potency [11] | Potency [12] | Potency [13] | Potency [14] | Potency [15]

CN1CCC(OC(c2ccccc2)c2ccccc2)CC1
inactive: Potency [1] | Potency [2] | Potency [3] | Potency [4] | Potency [5] | outcome [6] | Potency [16] | Potency [17] | outcome [7] | Potency [11] | Potency [12] | Potency [13] | Potency [14] | Potency [18]

CC[C@H](C)[C@H](N)C(=O)O
inactive: Potency [1] | Potency [2] | Potency [3] | Potency [4] | Potency [5] | outcome [6] | Potency [16] | Potency [17] | outcome [7] | Potency [8] | Potency [9] | Potency [10] | Potency [11] | Potency [12] | Potency [13] | Potency [14] | Potency [18] | Potency [15]

CCCCCCCCC(CO)CCCCCC (stereo unspecified)
inactive: Potency [1] | Potency [2] | Potency [3] | Potency [5] | outcome [6] | Potency [16] | Potency [17] | outcome [7] | Potency [8] | Potency [9] | Potency [10] | Potency [11] | Potency [12] | Potency [13] | Potency [14] | Potency [18] | Potency [15]

C=CC[N+]1([C@H]2C[C@H]3[C@@H]4CC[C@H]5C[C@H](OC(C)=O)[C@@H](N6CCCCC6)C[C@]5(C)[C@H]4CC[C@]3(C)[C@H]2OC(=O)CC)CCCCC1
inactive: Potency [1] | Potency [2] | Potency [3] | PLD induction [4] -0.411% [at 7.66 µM] | Potency [5] | Potency [17] | outcome [7] | Potency [8] | Potency [11] | Potency [13]

Cc1cccc(OCCOc2cccc(C)c2)c1
inactive: Potency [1] | Potency [2] | Potency [3] | Potency [5] | outcome [6] | Potency [16] | Potency [17] | outcome [7] | Potency [8] | Potency [9] | Potency [10] | Potency [11] | Potency [12] | Potency [13] | Potency [14] | Potency [18]

CCN(CC)C(C)CN1c2ccccc2Sc2ccccc21 (stereo unspecified)
inactive: Potency [1] | Potency [2] | Potency [3] | Potency [4] | Potency [5] | outcome [6] | Potency [16] | outcome [7] | Potency [8] | Potency [10] | Potency [11] | Potency [13] | Potency [14] | Potency [18]

O=C(NN1CCCC1)NS(=O)(=O)c1ccc(Cl)cc1
inactive: Potency [1] | Potency [2] | Potency [3] | PLD induction [4] 14% [at 7.66 µM] | Potency [5] | Potency [16] | Potency [17] | outcome [7] | Potency [8] | Potency [9] | Potency [10] | Potency [11] | Potency [13] | Potency [14] | Potency [18] | Potency [15]

OCCC1CCCCN1 (stereo unspecified)
inactive: Potency [1] | Potency [2] | Potency [3] | Potency [5] | outcome [6] | Potency [16] | Potency [17] | outcome [7] | Potency [8] | Potency [9] | Potency [10] | Potency [11] | Potency [13] | Potency [14] | Potency [18]

CCOC(=O)CC(=O)c1cc(F)c(Cl)nc1Cl
inactive: Potency [1] | Potency [2] | Potency [3] | Potency [5] | outcome [6] | Potency [16] | Potency [17] | outcome [7] | Potency [8] | Potency [9] | Potency [10] | Potency [11] | Potency [13] | Potency [14]

CN(C)CC[C@@H](c1ccc(Br)cc1)c1ccccn1
inactive: Potency [1] | Potency [2] | Potency [3] | Potency [4] | Potency [5] | outcome [6] | Potency [16] | Potency [17] | outcome [7] | Potency [8] | Potency [11] | Potency [13] | Potency [14]

OC(CCN1CCCCC1)(c1ccccc1)C1CCCCC1 (stereo unspecified)
active: Potency [8] 8.41 µM
inactive: Potency [1] | Potency [2] | Potency [3] | Potency [4] | Potency [5] | outcome [6] | Potency [16] | Potency [17] | outcome [7] | Potency [9] | Potency [10] | Potency [11] | Potency [13] | Potency [14] | Potency [18]

CN(C)CCCOc1nn(Cc2ccccc2)c2ccccc12
inactive: Potency [1] | Potency [2] | Potency [3] | Potency [4] | Potency [5] | outcome [6] | Potency [17] | outcome [7] | Potency [8] | Potency [10] | Potency [11] | Potency [13] | Potency [15]

Nc1nc(N)c2nc(CNc3ccc(C(=O)N[C@@H](CCC(=O)O)C(=O)O)cc3)cnc2n1
inactive: Potency [1] | Potency [2] | Potency [3] | Potency [4] | Potency [5] | outcome [6] | Potency [17] | outcome [7] | Potency [8] | Potency [10] | Potency [11] | Potency [12] | Potency [13] | Potency [14] | Potency [18] | Potency [15]

Nc1cnn([C@@H]2O[C@H](CO)[C@@H](O)[C@H]2O)c(=O)n1
inactive: Potency [1] | Potency [2] | Potency [3] | Potency [5] | Potency [16] | Potency [17] | outcome [7] | Potency [8] | Potency [9] | Potency [11] | Potency [13] | Potency [14] | Potency [18]
active: Potency [10] 27.3 µM

CC(=O)/C=C/C1C(C)=CCCC1(C)C (stereo unspecified)
inactive: Potency [1] | Potency [2] | Potency [3] | Potency [5] | outcome [6] | Potency [17] | outcome [7] | Potency [8] | Potency [11] | Potency [12] | Potency [13] | Potency [14]

CCCCOC(=O)/C=C\C(=O)OCCCC
inactive: Potency [1] | Potency [2] | Potency [3] | Potency [5] | outcome [6] | Potency [16] | outcome [7] | Potency [8] | Potency [9] | Potency [11] | Potency [13] | Potency [14] | Potency [15]
